Screens deposited in PubChem by National Center for Advancing Translational Sciences (NCATS).
Pf growth 48h – P. falciparum growth inhibition at 48 hours (one generation); P. falciparum luciferase growth in erythrocytes, 48 h; Potency, µM (highest dose often 28.7 µM), usual class: inhibitors; actives 5.9% (n = 310,000)
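First compound was added to culture medium, then infected red cells at 0.1% parasitemia and 2% hematocrit (final). After incubation at 37 C under 5% CO2, luciferase detection reagent was dispensed and light output recorded.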
Pf growth 96h – inhibits malaria parasite growth, 96 h. P. falciparum luciferase reporter growth, 96 h. Potency, µM (series often up to 28.7 µM), most hits filed as inhibitors. actives 6.9% (n = 320,000). AID 504834
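Erythrocytes infected with luciferase-expressing P. falciparum were dispensed at 2% hematocrit and 0.05% parasitemia (final), then incubated with compounds 96 hours at 37 C in 5% CO2. Luminescence after detection reagent addition reported growth.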
Shiga inhibitor – Shiga toxin inhibition. Vero cells, Shiga toxin protein synthesis inhibition reporter. actives 9.2% (n = 290,000). inhibition, % at 38.7 µM; in the data active = inhibition mostly above about 28%, no sharp cut-off; inactive = mostly below about 43%
HCMV antiviral – inhibitors of human cytomegalovirus; AID 1259415; HFF cells, HCMV-luciferase reporter, 72 h; hits give low values; activity change, negative = inhibition, % at 57.5 µM; actives 4.5% (n = 410,000); in the data active = activity change below about -60%; inconclusive = no clear call, values can overlap the other calls; inactive = above about -39%
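Human foreskin fibroblasts infected with luciferase-reporter HCMV at MOI 1 PFU/cell, compounds at two doses. Luciferase measured 72 h post infection; normalized to buffer-only basal and Salinomycin (10uM) controls.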
CHX counter – affects cycloheximide protein synthesis inhibition readout, counter-screen; actives 12% (n = 300,000); max response, %; cell reporter, cycloheximide protein synthesis inhibition counterscreen; in the data active = max response mostly above about 13%, no sharp cut-off; inactive = mostly below about 14%; also: read at 38.3 µM for the half of the compounds with a filed dose
Of the large screens only hits and unclear results are named; the others gave an inactive call. Compounds with a hit are over-represented: about 20% of the library has one in this group of screens. Unless noted, calls follow the shape of the dose curve; as a rule, active = well fitted inhibition curve with a large enough effect; inconclusive = small, poorly fitted or top-dose-only effect, or another doubt; inactive = no such curve, though single readings can be large or run the other way.

Cc1cc(C(=O)OCC(=O)NCc2ccc(Cl)cc2)c(C)o1	HCMV antiviral inconclusive
CC(=O)N1c2ccc(S(=O)(=O)N3CCCC(C(=O)NCc4ccccc4)C3)cc2CC1C (configuration not stated)	Pf growth 48h inconclusive, Pf growth 96h inconclusive, HCMV antiviral inconclusive
Cc1nc(N)sc1-c1csc(Nc2ncccn2)n1	Shiga inhibitor 42, HCMV antiviral -77, CHX counter 44
Cc1cc(Cl)ccc1NC(=O)CN1C(=O)COc2ccc(S(=O)(=O)N3CCC(C)CC3)cc21	none (no result: Pf growth 48h, Pf growth 96h, Shiga inhibitor, CHX counter)
N=c1c2c(ncn1CCCO)Oc1c(ccc3ccccc13)C2c1ccccc1 (configuration not stated)	Pf growth 48h inconclusive, Pf growth 96h inconclusive
Cc1cc(C)c(OCC(=O)Nc2ccc(NC(=O)c3ccco3)cc2)c([N+](=O)[O-])c1	Pf growth 48h inconclusive, Pf growth 96h inconclusive
CN1/C(=C\C(=O)c2cccnc2)Sc2ccccc21	Pf growth 96h inconclusive, Shiga inhibitor 93.1, CHX counter 42.5
CC1CCN(C(=O)c2ccc(N3CC4CC(C3)c3cccc(=O)n3C4)c([N+](=O)[O-])c2)CC1 (configuration not stated)	Pf growth 96h 2.33µM
O=C(Nc1cccnc1)c1cccnc1	none
Cc1ccc(-c2nc3cc(N)ccc3o2)c(C)c1	Shiga inhibitor 66, CHX counter 33
COc1ccc(OCCCC(=O)Nc2nc(-c3ccccn3)cs2)cc1	Pf growth 48h inconclusive, Pf growth 96h inconclusive, HCMV antiviral inconclusive
COC1=CC(=O)[C@]2(C=C1OC)OC[C@@H]1Oc3c(ccc4c3C=CC(C)(C)O4)C(=O)[C@@H]12	HCMV antiviral -93 (no result: Pf growth 48h, Pf growth 96h, Shiga inhibitor, CHX counter)
Cc1ccccc1C(=O)N1CCC(C(=O)N2CCN(Cc3ccc4c(c3)OCO4)CC2)CC1	HCMV antiviral -101.7 (no result: Pf growth 48h, Pf growth 96h, Shiga inhibitor, CHX counter)
c1ccc(C2Nc3ccccc3-c3nc4ccccc4n32)cc1 (configuration not stated)	Pf growth 48h inconclusive, CHX counter 31.1 (no result: Pf growth 96h)
N#Cc1cc(C(=O)c2cc(F)ccc2O)cn(Cc2ccccc2)c1=O	Pf growth 48h inconclusive, Pf growth 96h inconclusive
Cc1ccc(C)c(S(=O)(=O)N2CCN(C(=O)Cc3c(F)cccc3Cl)CC2)c1	Pf growth 48h inconclusive, HCMV antiviral inconclusive (no result: Shiga inhibitor, CHX counter)
Cc1cc(SCC(=O)N/N=C/c2ccc(O)cc2O)c(C)cc1Br	Pf growth 48h inconclusive, HCMV antiviral -83 (no result: Pf growth 96h)
O=c1ccc(-c2ccc(S(=O)(=O)NCC3CCN(Cc4cccc(F)c4)CC3)s2)n[nH]1	Pf growth 48h 5.2µM, Pf growth 96h inconclusive
CC1(C)Cc2nc3sc4c(=O)[nH]cnc4c3cc2CS1	CHX counter 10.4
Cc1ccccc1-c1cnc(C(O)c2ccc(F)cc2C)[nH]1 (configuration not stated)	none (no result: Pf growth 48h, Pf growth 96h, Shiga inhibitor, CHX counter)
COc1cc(/C=C/C(=O)OCC(=O)Nc2ccc(S(N)(=O)=O)cc2)ccc1O	Pf growth 48h inconclusive, Pf growth 96h inconclusive, CHX counter 28
COc1cc(C)ccc1OCCCOc1ccccc1Cl	Pf growth 96h inconclusive, Shiga inhibitor 93, CHX counter 51
CCc1ccc(OC)c(S(=O)(=O)NCc2cccs2)c1	Pf growth 48h inconclusive (no result: Shiga inhibitor, CHX counter)
CNC(=O)c1c(NC(=O)c2ccco2)sc2c1CCC2	CHX counter 31
CCc1ccc(CNC(=O)c2ccc3nc(SCc4ccc(F)cc4)n(C)c3c2)cc1	none (no result: Pf growth 48h, Pf growth 96h, Shiga inhibitor, CHX counter)
Cc1cccc(NCc2cc(Cl)cc(Cl)c2O)n1	Pf growth 48h 10µM
CC(=O)c1cc(C(=O)NC2CCCc3c2cnn3-c2cc(C)cc(C)c2)[nH]n1 (configuration not stated)	Shiga inhibitor 35, CHX counter 29
CCc1ccc(NC(=O)C(=O)NCCN2CCN(Cc3ccc([N+](=O)[O-])cc3)CC2)cc1	CHX counter 11
COc1ccc(CCNC(=O)C2CCCN(S(=O)(=O)c3cnc[nH]3)C2)cc1OC (configuration not stated)	Pf growth 96h 13µM (no result: Pf growth 48h)
COc1cccc(-c2cccc(-c3nc(C(=O)NCc4ccc5c(c4)OCO5)cc4c3[C@H](CCO)N(S(=O)C(C)(C)C)C4)c2)c1 (some centres not stated)	none (no result: Pf growth 48h, Pf growth 96h, Shiga inhibitor, CHX counter)
CCOCCCNC(=O)/C(C#N)=C/c1ccc(Cl)c([N+](=O)[O-])c1	HCMV antiviral -102.0
CCCn1c(SCC(=O)N2CCN(S(=O)(=O)c3ccc(Cl)cc3)CC2)n[nH]c1=O	Pf growth 48h 10µM, Pf growth 96h inconclusive
CC(C)C[C@H](NC(=O)N1c2ccccc2NC(=O)[C@@H]1C(C)C)C(=O)N[C@@H](Cc1ccccc1)C(=O)O	Pf growth 96h inconclusive
CC(C)C[C@H](NC(=O)c1nc[nH]c1C(=O)N1CCN(c2ccccc2)CC1)C(=O)OCc1ccccc1	none
CC(=O)c1cccc(NC(=O)CCc2nnc3ccc(N4CCOCC4)nn23)c1	Pf growth 96h 10.4µM
COc1ccc(-c2nc(CN3CCCCC3c3cccnc3)c(C)o2)c(F)c1 (configuration not stated)	Pf growth 48h 9.3µM, Pf growth 96h inconclusive
Clc1cccc(N2CCN(c3nc4ccccc4c4nc(-c5ccccc5)nn34)CC2)c1	none (no result: Pf growth 48h, Pf growth 96h, Shiga inhibitor, CHX counter)
Cc1ccc2oc(-c3cccc(NC(=S)NC(=O)/C=C/c4ccco4)c3)nc2c1	Shiga inhibitor 69, CHX counter 52
CC(C)CC(C(=O)Nc1ccccc1)N1C(=O)C2C3C=CC(C3)C2C1=O (configuration not stated)	none
Cc1cc(C2(c3ccc(O)c(C)c3)OC(=O)c3ccccc32)ccc1O	none
Cc1ccccc1NCc1nc2ccccc2n1C	Shiga inhibitor 84, CHX counter 55
O=C(NN1C(=O)NC2(CCCCC2)C1=O)c1ccc(-c2ccc([N+](=O)[O-])cc2)o1	HCMV antiviral inconclusive
CCCCC(=O)Nc1ccc(C(=O)NNC(=O)CCCOc2ccc(Cl)cc2Cl)cc1	Pf growth 96h inconclusive
CCOC(=O)c1cccc(COC(=O)c2cccc(-c3nnc(-c4ccccc4)o3)c2)c1	Shiga inhibitor 78, CHX counter 46
COCc1nnc(NC(=O)c2ccco2)s1	none (no result: Pf growth 96h)
Cc1oc(-c2ccccc2Cl)nc1CN1CCCCC1c1cccnc1 (configuration not stated)	Pf growth 48h 12µM, Pf growth 96h inconclusive
CC1=NN(c2nc3ccccc3[nH]2)C(=O)C1Cc1ccccc1 (configuration not stated)	Pf growth 48h 2.6µM, Pf growth 96h 4.1µM (no result: HCMV antiviral)
Cc1onc(-c2c(Cl)cccc2Cl)c1/C(N)=N/OC(=O)C(C)(C)C	Pf growth 48h 11.7µM, Pf growth 96h 8.28µM
C/C(=C\C(=O)c1ccc(C)cc1)Nc1cccc(O)c1	Shiga inhibitor 93, CHX counter 43
O=C(Oc1cccc2cccnc12)c1ccc(Br)o1	none
CC1(C)CN2C(c3ccc(Cl)cc3)N2C1 (configuration not stated)	HCMV antiviral -75 (no result: Pf growth 48h)
Nc1ccc2oc(-c3cccs3)nc2c1	Shiga inhibitor 86, CHX counter 46 (no result: Pf growth 96h)
Cn1c(=O)c2c(n3c4ccccc4nc13)NC(=O)CC2c1cccc(F)c1 (configuration not stated)	none (no result: Pf growth 48h, Pf growth 96h, Shiga inhibitor, CHX counter)
O=C(NC1CCN(C(=O)NC2CCCCC2)CC1)c1ccco1	HCMV antiviral -106.7 (no result: Pf growth 96h)
Cc1onc(-c2c(F)cccc2Cl)c1-c1ncc(-c2ccc(Cl)cc2)o1	HCMV antiviral -76 (no result: Pf growth 48h, Pf growth 96h, Shiga inhibitor, CHX counter)
CC(=O)NCCOc1cccc2cccnc12	none (no result: Pf growth 96h)
O=C(Nc1nccs1)c1ccc2c(=O)n3c(nc2c1)CCCCC3	Shiga inhibitor 98, CHX counter 19
CCN(C(=O)CSc1nnnn1-c1ccccc1)c1c(N)n(Cc2ccccc2)c(=O)[nH]c1=O	none
